The supplement of paper PMC12532568
Where a name gives a salt, the structure may show the parent alone.

test system: Danio rerio larvae Tg(actc1b:ZsGreen-LC3), 3 dpf; test: LC3 puncta relative area vs vehicle, with NH4Cl (autophagic flux) (log2 fold change); higher = more autophagy; settings: 10 µM; treatment time 16 h; NH4Cl: + 100 mM, 4 h
Method: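 Transgenic Tg(actc1b:ZsGreen-map1lc3) zebrafish larvae (2 dpf) were treated for 16 h with Tocris library compounds at 10 µM (n = 12 larvae per compound). Skeletal-muscle LC3 puncta area relative to body area was measured by high-content confocal imaging before and after 4 h of 100 mM NH4Cl (autophagic flux), normalised to vehicle (DMSO), and reported as log2 fold change.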

Structure (SMILES)	LC3 puncta (log2)
CN(C)CCCSC(=N)N [Dimaprit dihydrochloride]	0.561
CC(C)NCC(O)COc1cccc2ccccc12 (stereo not given) [Propranolol hydrochloride]	1.08
N[C@H](C(=O)O)c1cc(O)cc(O)c1	0.736
CC(C)[C@H]1CC[C@H](C(=O)N[C@H](Cc2ccccc2)C(=O)O)CC1 [Nateglinide]	0.54
CC12CC3CC(C)(C1)CC(N)(C3)C2 [Memantine hydrochloride]	0.723
NS(=O)(=O)c1cc2c(cc1Cl)NC(C1CC3C=CC1C3)NS2(=O)=O (stereo not given) [Cyclothiazide]	0.416
CC(C)(Oc1ccc(Cl)cc1)C(=O)O [Clofibric acid]	0.77
O=C(O)c1cc(O)c2ccc(Cl)cc2n1 [7-Chlorokynurenic acid]	0.316
Cc1ccc(/C(=C\CN2CCCC2)c2ccccn2)cc1 [trans-Triprolidine hydrochloride]	-0.196
COc1cc2nc(N3CCN(C(=O)c4ccco4)CC3)nc(N)c2cc1OC [Prazosin hydrochloride]	0.478
O=[N+]([O-])c1cccc2c(Br)[nH]nc12 [3-Bromo-7-nitroindazole]	0.697
COc1ccc2[nH]c(I)c(CCNC(C)=O)c2c1 [2-Iodomelatonin]	0.706
NC(C(=O)O)c1cc(O)cc(O)c1 (racemic)	0.022
O=c1nc2ccccc2c2n1CC(CN1CCN(c3ccccc3)CC1)N2 (stereo not given)	0.259
CCN(CC)CCOc1ccc(Cc2ccccc2)cc1 [DPPE fumarate]	0.857
N[C@@H](CSS(=O)(=O)O)C(=O)O [S-Sulfo-L-cysteine sodium salt]	0.324
O=C(O)c1cc(=O)c2c(Cl)cc(Cl)cc2[nH]1 [5,7-Dichlorokynurenic acid]	0.00257
CC(CCc1ccc(O)cc1)NCCc1ccc(O)c(O)c1 (stereo not given) [Dobutamine hydrochloride]	0.472
CC(C)NC[C@H](O)COc1ccc(CC(N)=O)cc1 [(S)-(-)-Atenolol]	0.611
CC(C)NCC(O)c1ccc2ccccc2c1 (stereo not given) [Pronethalol hydrochloride]	0.862

Structure (SMILES)	LC3 puncta (log2)
CC(=O)N[C@@H](CC(=O)N[C@@H](CCC(=O)O)C(=O)O)C(=O)O [Spaglumic acid]	0.103
N[C@H](C(=O)O)c1ccc(O)c(C(=O)O)c1 [(S)-3-Carboxy-4-hydroxyphenylglycine]	0.54
O=C(O)C1=CCCNC1 [Guvacine hydrochloride]	0.136
N=C(N)S/C=C\C(=O)O [ZAPA sulfate]	0.0813
CCN(CC)CCOC(=O)C1(c2ccc([N+](=O)[O-])cc2)CCCC1 [Nitrocaramiphen hydrochloride]	0.825
O=C(O)C1=CCNCC1 [Isoguvacine hydrochloride]	0.468
CC1(C(=O)O)NCCc2cc(O)c(O)cc21 (stereo not given) [Salsolinol-1-carboxylic acid]	0.429
O=C(NCCN1CCCCC1)c1ccc(I)cc1 [N-[2-(Piperidinylamino)ethyl]-4-iodobenzamide]	0.448
CCC1(c2ccccc2)C(=O)NCNC1=O [Primidone]	0.792
OCCN(CCO)c1nc(N2CCCCC2)c2nc(N(CCO)CCO)nc(N3CCCCC3)c2n1 [Dipyridamole]	-0.141
CC(=O)NCC(=O)N[C@H](CCC(=O)O)C(=O)O [N-Acetylglycyl-D-glutamic acid]	0.237
O=C(NCCCN1CCCCCC1)C(c1ccccc1)C1CCCCC1 (stereo not given)	-0.114
CCN(CC)CCOCCOC(=O)C1(c2ccccc2)CCCC1 [Carbetapentane citrate]	0.392
CC(C)NC[C@H](O)COc1cccc2ccccc12 [(S)-(-)-Propranolol hydrochloride]	1.09
O=C1CN(/N=C/c2ccc(-c3ccc([N+](=O)[O-])cc3)o2)C(=O)N1 [Dantrolene, sodium salt]	0.404
CC#CCOC(=O)C1=CCCN(C)C1 [Arecaidine but-2-ynyl ester tosylate]	0.452
NCC(O)(CS(=O)(=O)O)c1ccc(Cl)cc1 (stereo not given) [2-Hydroxysaclofen]	0.449
c1ccc(N2CCN(CCCOc3ccc4c(c3)OCO4)CC2)cc1 [BP 554 maleate]	0.422
NC(N)=NC(N)=Nc1cccc(Cl)c1 [m-Chlorophenylbiguanide hydrochloride]	0.782
NS(=O)(=O)c1cccc2c1c([N+](=O)[O-])cc1nc(O)c(O)nc12	0.16
